PubChem BioAssay AID1159580 (chemical genetic matrix, 2015)
Several values for one entry are separate records, joined by “and”; a condition that tells them apart may be missing. Equal values may be shown once. The campaign covered roughly 5,500 compounds. About 2,000 (36%) were called active. About 18% were inconclusive and are not listed. Cut-off read from the data, not from the text of the source: active = normalized growth mostly below about 0.91 (no sharp cut-off); inconclusive = no clear call, values can overlap the other calls; inactive = mostly above about 0.92. The list shows a part of the results.

Experiment: chemical genetic growth profiling, strain panel (AID 1159580);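 note: tested at 20 µM; growth read once vehicle control cultures reached saturation at 30 °C; 1 = growth at the plate median or of vehicle wells; lower values mean less growth of the strain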
Conditions: S. cerevisiae deletion strains, growth OD

Measured: normalized growth

Oc1ccc2c3c1OC1[C@@H](O)CC[C@@]4(O)[C@@H](C2)N(CC2CCC2)CC[C@]314 (stereo partly specified)
inactive: locus YAL013W, strain DEP1, stronger effect = lower value 1.01 | locus YAL021C, strain ccr4, stronger effect = lower value 0.987 | locus YAL026C, strain drs2, stronger effect = lower value 1.02 | locus YAL030W, strain snc1, stronger effect = lower value 0.981 | locus YBL061C, strain skt5, stronger effect = lower value 0.997 | locus YBR009C, strain hhf1, stronger effect = lower value 1.01 | locus YBR021W, strain FUR4, stronger effect = lower value 1.02 | locus YBR023C, strain chs3, stronger effect = lower value 0.993 | locus YBR171W, strain sec66, stronger effect = lower value 0.974 | locus YBR229C, strain ROT2, stronger effect = lower value 1.02 | locus YBR231C, strain swc5, stronger effect = lower value 0.997 | locus YBR279W, strain paf1, stronger effect = lower value 0.999 | locus YCL011C, strain gbp2, stronger effect = lower value 1.01 | locus YCL016C, strain dcc1, stronger effect = lower value 1.02 | locus YCL029C, strain bik1, stronger effect = lower value 1.03 | locus YCL061C, strain MRC1, stronger effect = lower value 1 | locus YCL069W, strain vba3, stronger effect = lower value 0.993 | locus YCR088W, strain abp1, stronger effect = lower value 1.01 | locus YDL005C, strain med2, stronger effect = lower value 0.989 | locus YDL035C, strain GPR1, stronger effect = lower value 1.02 | locus YDL040C, strain nat1, stronger effect = lower value 1 | locus YDL074C, strain BRE1, stronger effect = lower value 1.04 | locus YDL101C, strain DUN1, stronger effect = lower value 1.02 | locus YDL134C, strain PPH21, stronger effect = lower value 1.02 | locus YDL185W, strain tfp1, stronger effect = lower value 1.02 | locus YDL192W, strain arf1, stronger effect = lower value 1.02 | locus YDR001C, strain nth1, stronger effect = lower value 1.02 | locus YDR069C, strain doa4, stronger effect = lower value 1 | locus YDR101C, strain arx1, stronger effect = lower value 1.01 | locus YDR137W, strain rgp1, stronger effect = lower value 1.01 | locus YDR150W, strain NUM1, stronger effect = lower value 1.02 | locus YDR159W, strain sac3, stronger effect = lower value 0.987 | locus YDR162C, strain NBP2, stronger effect = lower value 1.02 | locus YDR195W, strain ref2 0.974 | locus YDR297W, strain sur2, stronger effect = lower value 1.01 | locus YDR318W, strain mcm21, stronger effect = lower value 1.02 | locus YDR334W, strain swr1, stronger effect = lower value 0.994 | locus YDR335W, strain msn5, stronger effect = lower value 1 | locus YDR388W, stronger effect = lower value 1.01 | locus YDR392W, strain spt3, stronger effect = lower value 1.01 | locus YDR502C, strain sam2, stronger effect = lower value 1.02 | locus YEL003W, strain gim4, stronger effect = lower value 1 | locus YEL037C, strain rad23, stronger effect = lower value 0.988 | locus YEL061C, strain CIN8 (second series), stronger effect = lower value 0.99 | locus YEL061C, strain CIN8, stronger effect = lower value 1.01 | locus YER015W, strain faa2, stronger effect = lower value 0.996 | locus YER016W, strain bim1, stronger effect = lower value 1.01 | locus YER110C, stronger effect = lower value 1.02 | locus YER111C, strain swi4, stronger effect = lower value 0.997 | locus YER155C, strain BEM2 (second series), stronger effect = lower value 0.963 | locus YER155C, strain BEM2, stronger effect = lower value 1.01 | locus YER167W, strain BCK2, stronger effect = lower value 1.02 | locus YFR010W, strain ubp6, stronger effect = lower value 0.978 | locus YGL078C, strain dbp3, stronger effect = lower value 1.01 | locus YGL086W, strain mad1, stronger effect = lower value 1.01 | locus YGL167C, strain pmr1, stronger effect = lower value 0.99 | locus YGL173C, strain kem1, stronger effect = lower value 0.98 | locus YGL227W, strain vid30, stronger effect = lower value 0.986 | locus YGL240W, strain doc1, stronger effect = lower value 1.01 | locus YGL248W, strain PDE1, stronger effect = lower value 1.02 | locus YGL253W, strain hxk2, stronger effect = lower value 1.01 | locus YGR078C, strain PAC10, stronger effect = lower value 1.03 | locus YGR135W, strain pre9, stronger effect = lower value 1.01 | locus YGR229C, strain SMI1, stronger effect = lower value 1.03 | locus YGR252W, strain gcn5, stronger effect = lower value 0.984 | locus YHR013C, strain ard1, stronger effect = lower value 0.973 | locus YHR027C, strain rpn1, stronger effect = lower value 0.996 | locus YHR030C, strain SLT2, stronger effect = lower value 1.02 and 0.983 | locus YHR079C, strain IRE1 (second series), stronger effect = lower value 1.02 | locus YHR079C, strain IRE1, stronger effect = lower value 0.966 | locus YHR094C, strain hxt1, stronger effect = lower value 1.01 | locus YHR129C, strain ARP1, stronger effect = lower value 1 | locus YHR142W, strain chs7, stronger effect = lower value 1.01 | locus YHR200W, strain rpn10, stronger effect = lower value 1.01 | locus YIL066C, strain RNR3, stronger effect = lower value 1.02 | locus YIL073C, strain SPO22, stronger effect = lower value 1.07 | locus YIL125W, strain kgd1, stronger effect = lower value 1.01 | locus YIR030C, strain dcg1, stronger effect = lower value 1.01 | locus YJL092W, strain hpr5, stronger effect = lower value 0.99 | locus YJL095W, strain BCK1 (second series), stronger effect = lower value 0.985 | locus YJL095W, strain BCK1, stronger effect = lower value 1.03 and 0.981 | locus YJL115W, strain asf1, stronger effect = lower value 0.974 | locus YJL129C, strain trk1, stronger effect = lower value 0.974 | locus YJL134W, strain LCB3, stronger effect = lower value 1.01 | locus YJL154C, strain vps35, stronger effect = lower value 0.999 | locus YJL164C, strain tpk1, stronger effect = lower value 1.01 | locus YJL166W, strain qcr8, stronger effect = lower value 0.986 | locus YJL168C, strain set2, stronger effect = lower value 1.01 | locus YJL187C, strain SWE1 (second series), stronger effect = lower value 1.03 | locus YJR043C, strain POL32, stronger effect = lower value 1.04 | locus YJR066W, strain TOR1, stronger effect = lower value 0.905
